Test results as given in ChEMBL document CHEMBL3988442, “University of Dundee, Small-Polar-MMV Screening Library” (2021).
The campaign covered roughly 53,000 compounds. About 900 (1.7%) showed an effect of 50% or more. Only a selection was taken, and strong results are over-represented in it overall.

System: Mycobacterium tuberculosis
Test: Cornell - Phenotypic assay to identify agents that inhibit growth of Mycobacterium tuberculosis
Assay type: functional
Design: scale not given: direction of the effect not stated beside the values
Conditions: 10 mM as filed; unlikely as a test dose

Row | SMILES | Percent Effect [%]
1 | COc1ccc(OC(F)F)c(NCC(=O)NCC(=O)N2CCCC2)c1 | 14.52
2 | COc1ccc(CNC(=O)CNc2ccccc2OC)cc1 | 22.93
3 | CC(Oc1ccc2c(c1)OCO2)C(=O)N1CCC(c2ncc[nH]2)CC1 (stereo not given) | -2.052
4 | Fc1ccc(C2(CNC3=NCCN3)CCCC2)cc1.I | 20.05
5 | COc1ccc(C2CN(c3cc(C)ncn3)CCN2C(C)=O)cc1 (stereo not given) | -53.77
6 | CC(C)NC(=O)C1(Cc2ccccc2-c2cncnc2)CCCNC1 (stereo not given) | -1.5
7 | CC(c1nc(C(C)(C)C)no1)N1CCN(Cc2ccco2)CC1 (stereo not given) | 11.7
8 | COc1cccc(CCC2CCCN(C(=O)c3ccccn3)C2)c1 (stereo not given) | 5.867
9 | Cc1ncc(S(=O)(=O)Nc2ccnn2C(C)C)[nH]1 | 85.6
10 | COC(=O)C1CCN(C(=O)c2nnc3ccc(C)cc3n2)CC1 | -19.31
11 | COc1ccc(NC2CCCN(Cc3cnc(N(C)C)s3)C2)cc1 (stereo not given) | 47.8
12 | CC[C@@H]1N(Cc2ccsc2)CCC[C@]12CCC(=O)N2CCOC.O=C(O)C(F)(F)F | 13.62
13 | c1ccc(Cc2nc(CNC3CCOC4(CCOCC4)C3)no2)cc1 (stereo not given) | 8.637
14 | CS(=O)(=O)N1CC(c2n[nH]c3ncccc23)C1 | -14.19
15 | CNC(=O)[C@@H]1CN(C(=O)COC)C[C@H]1c1ccnc(N2CCCC2)n1 | 50.96
16 | COc1ccc(CN2CCn3cc(CN4CCN(C)CC4)nc3C2)cc1.O=C(O)C(F)(F)F.O=C(O)C(F)(F)F.O=C(O)C(F)(F)F | 3.435
17 | Cc1nc(CCN2CCC(Oc3ccccc3F)CC2)c(C)s1 | 4.042
18 | CCn1ncc2c1CCCC2NCc1cccc2c1OCO2 (stereo not given) | -8.826
19 | CNc1ncc2c(n1)CN(CCc1ccc(C)cc1)C2=O | 8.766
20 | COc1cccc2c1OCC(CNc1cc(N)nc(SC)n1)C2 (stereo not given) | 106
21 | Cc1cc(CNC(=O)NC(C)c2ccc(N3CCOCC3)cc2)no1 (stereo not given) | -27.63
22 | Cc1cc(=O)[nH]c(-n2nc(C3CC3)cc2N)n1 | 39.12
23 | FC(F)(F)c1cc(-c2cccs2)nc(N2CCN3CCCC3C2)n1 (stereo not given) | 24.42

Row | SMILES | Percent Effect [%]
24 | COC(=O)CNC(=O)C(C)Oc1ccccc1C(F)(F)F (stereo not given) | -2.134
25 | CCC(NC(=O)NCC(=O)NC(C)C)c1cc(F)ccc1F (stereo not given) | 5.032
26 | COCCNc1ccc(CC2CCCN(C3CCCC3)C2)nn1 (stereo not given) | 39.43
27 | O=S(=O)(N1CCCCC1)N1CCC(Oc2cnccn2)CC1 | 20.22
28 | CCCc1cncnc1N1CCC(NCc2ccncc2)CC1 | -49.68
29 | Cc1ccc(C)c(S(=O)(=O)CCN2CCCC2Cn2cncn2)c1 (stereo not given) | 23.02
30 | Cc1nsc(NCCNS(=O)(=O)c2ccccc2)n1 | 22.52
31 | COc1ccc(OCc2cc(C(=O)N3CCCCO3)n[nH]2)c(Cl)c1 | 106.4
32 | Cl.NCCc1cn(Cc2ccccn2)c2ccccc12 | -5.41
33 | CNc1cc(-c2ccc(COCCN)cc2)c2cc[nH]c2n1 | 26.91
34 | CN(Cc1ccco1)[C@@H]1CN(Cc2cccs2)C[C@@H]2CCCO[C@@H]21.O=C(O)C(F)(F)F.O=C(O)C(F)(F)F | 3.22
35 | CCOC(=O)C1=NOC(Cc2cc(OC)c3c(c2)OCO3)C1 (stereo not given) | 94.96
36 | Cc1cccc(C2(O)CCN(Cc3ccccc3N3CCCC3)CC2)c1 | 33.4
37 | COCCN1CCN(Cc2nc(-c3ccoc3)no2)CC1 | -27.89
38 | CCN1CCC(CNCc2c[nH]nc2C(C)(C)C)C1.Cl (stereo not given) | 10.08
39 | CN(C)c1ncc(-c2ccncc2)c(CCNC(=O)C2CC2)n1 | 23.54
40 | Cc1nc(N(C)C)cc(C2(C)CCCNC2)n1 (stereo not given) | 54.11
41 | CS(=O)(=O)NCC1Cc2ccccc2O1 (stereo not given) | -12.85
42 | COc1cc(CC2CC(c3ccc4c(c3)OCO4)=NO2)cc2c1OCO2 (stereo not given) | 30.67
43 | CC(=O)N1CCC(c2ncc(C(=O)Nc3ccc(F)cc3)c(C)n2)CC1 | 4.765
44 | CCn1ccc(CNC(=O)c2cc(OC)cc(OC)c2)n1 | 3.102
45 | COc1cc(N2C[C@H]3CN(Cc4ccccn4)C[C@H]3C2)ncn1.O=C(O)C(F)(F)F | 8.566
46 | CCC(C(=O)Nc1ccc2cn(CC)nc2c1)N1CCCC1=O (stereo not given) | 13.02

Row | SMILES | Percent Effect [%]
47 | CCCNC(=O)NC(=O)CNc1c(F)cccc1N1CCCC1 | -0.2754
48 | CCc1ncc2c(n1)CN(Cc1nc(-c3cccs3)no1)CC2 | 23.26
49 | CC(C)(C)NC(=O)CNC(=O)Nc1cc(-c2ccccc2)ns1 | 38.08
50 | Cc1csc(CN2CCC[C@]3(C[C@H](OCC4CC4)CO3)C2)n1 | 14.79
51 | COc1c(C)cc(C(C(=O)O)N(C)Cc2ccn[nH]2)cc1C (stereo not given) | 14.99
52 | O=C(O)C(F)(F)F.O=C(O)C(F)(F)F.OCCN1CC2(CCN(CC3CC3)CC2)c2ccccc21 | 53.69
53 | c1ccc(Cc2nc(CNCCn3cccn3)cs2)cc1 | 73.18
54 | O=C(CN1CCC2(CC1)NC(=O)c1cc(Br)ccc1N2)NC1CC1 | -67.58
55 | CNc1nc2c(s1)C(c1c(F)cccc1Cl)CC(=O)N2 (stereo not given) | 108
56 | Cl.Nc1cccnc1N1CCCCCC1 | 72.92
57 | CCOCC1CN(Cc2ccncc2)Cc2nn(C)cc21.O=C(O)C(F)(F)F.O=C(O)C(F)(F)F (stereo not given) | 12.3
58 | CC1(C(=O)NC2CCCC2)CCCN(c2cnccn2)C1 (stereo not given) | 15.8
59 | OCCNc1nccc(-c2cn3nccc3nc2C2CCCCC2)n1 | 15.49
60 | OCCN1CCN(CC(O)c2ccc(C(F)(F)F)cc2)CC1 (stereo not given) | -26.61
61 | CCC(CO)NCc1ccc(-c2ccccc2)o1.Cl (stereo not given) | 5.639
62 | Cc1cnc(NS(=O)(=O)c2ccccc2)s1 | 18.01
63 | COc1cccc(CN2CCCCCC2c2cccs2)c1O (stereo not given) | 38.44
64 | O=S(=O)(Nc1ccc(N2CCOCC2)cc1)c1cccc(F)c1 | 107.6
65 | Cc1nc(C)c(C(=O)N2CCc3cc(F)ccc3C2C)o1 (stereo not given) | -6.74
66 | O=C(NCCn1cnnc1C1CC1)c1c(O)cc(F)cc1F | -13.58
67 | Cc1nnsc1C(=O)N1CCC(c2nc3ccccc3[nH]2)CC1 | 0.6445
68 | Cc1nn(C)cc1-c1cc(C(=O)NCC(C)(C)c2ccccc2F)n[nH]1 | -16.11
69 | CCS(=O)(=O)N1CCc2ccc(NC(=O)Nc3cccc(C#N)c3)cc21 | 83.89

Row | SMILES | Percent Effect [%]
70 | COCCC1(CNC(=O)Nc2ccc(-n3nccn3)cc2)CCC1 | 32.79
71 | O[C@@H]1CN(Cc2cc(Cl)cc3cccnc23)C[C@@H]1O | 5.63
72 | Cc1ncc2c(n1)CN(CC(=O)Nc1c(C)nn(C)c1C)CC2 | -7.381
73 | Cn1cc(S(=O)(=O)N2CCC(OCCCc3ccccc3)C2)cn1 (stereo not given) | 25.94
74 | COc1c(CC2CC(CO)=NO2)c(Br)c2c(c1OC)OCO2 (stereo not given) | -3.025
75 | COc1ccc(-n2cc(CCO)cn2)cc1C(N)=O | -5.342
76 | Cc1cnn(CC2CCCN2CC(=O)Nc2cc(C(C)(C)C)no2)c1 (stereo not given) | 16.98
77 | CCCc1ccc(OC23CCCN(CC2)C3)c(OC)c1 (stereo not given) | 51.62
78 | Clc1ccc(Cc2nc(CNCCn3cccn3)cs2)cc1 | 60.1
79 | Cc1ccc(-c2cc(C(F)(F)F)nc(N3CCOCC3)n2)s1 | 4.079
80 | Nc1no[n+]([O-])c1C(=O)NCc1ccccn1 | -59.59
81 | O=C(CNc1ccc(OCC2CCOCC2)cc1)NCc1ccco1 | 31.46
82 | Cc1cccc(C(=O)N2C[C@H](NS(C)(=O)=O)[C@@H]3OCCC[C@@H]32)n1 | 2.201
83 | COCCN1CCO[C@H]2CN(Cc3cc[nH]n3)C[C@H]21.O=C(O)C(F)(F)F.O=C(O)C(F)(F)F | -6.862
84 | Cc1csc2nc3n(c(=O)c12)CCN(Cc1c[nH]cn1)CC3.Cl | -9.915
85 | CCc1cc(NCCS(=O)(=O)N(C)C)nc(N2CCOCC2)n1 | 22.77
86 | Cc1ncsc1C(=O)N1CCc2nnc(C3CCCCN3C)n2CC1 (stereo not given) | 8.689
87 | CC[C@H]1N(C)CCC[C@]12CCC(=O)N2Cc1ccncc1.O=C(O)C(F)(F)F.O=C(O)C(F)(F)F | 4.525
88 | O=C(O)C(F)(F)F.O=C([C@@H]1CCO[C@@H]2CCN(Cc3ccsc3)C[C@@H]21)N1CCCC1 | 13.31
89 | Cn1cnc(CN2Cc3nccn3CC2c2ccccc2)c1 (stereo not given) | 25.78
90 | CN(C)CCN1CCC2(CC1)CN(c1cccnc1)C(=O)CO2 | -2.61
91 | CCC[C@H]1CN(c2nc(CO)cs2)C[C@@H]1NC(=O)C1(COC)CC1 | 20.53
92 | Cc1nn(CC(C)C)c(N(C)C)c1CNCc1cc2ccccc2[nH]1 | 72.88

Row | SMILES | Percent Effect [%]
93 | CN1CCN([C@@H]2CN(C(=O)c3cc4cccc(F)c4[nH]3)C[C@H]2O)CC1 | 38.63
94 | CCCS(=O)(=O)N1CCN(c2ccnc(N3CCCC3)n2)CC1 | -0.1963
95 | CO[C@H]1CCN(c2nnc(C)s2)C[C@@H]1Cc1cccc(C)c1.O=C(O)C(F)(F)F | 15.98
96 | Cn1nccc1NC(=O)CN1CCc2sccc2C1 | -1.554
97 | CCc1cc(NC(=O)C(c2cccc(F)c2)N2CCOCC2)[nH]n1 (stereo not given) | -14.2
98 | COC(=O)c1ccccc1S(=O)(=O)NC(=O)c1cccc2c1OCCO2 | -3.436
99 | O=S(=O)(NCC1COc2ccccc2C1)N1CCCC1 (stereo not given) | 15.67
100 | Cl.NC1CCc2nc(-c3ccncc3)nc(Nc3cccc(F)c3)c2C1 (stereo not given) | 61.47
101 | CNC(=O)c1sc2ccccc2c1C1CCN(c2nc(C)cc(C)n2)C1 (stereo not given) | 14.17
102 | Cc1cc(N2CCSCC2)ccc1NC(=O)N(CCO)C1CC1 | 109.4
103 | CCn1nc(C)c2nc(C)nc(NCCc3ccc(C)cc3)c21 | 87.9
104 | Cc1nn(C)c(N(C)C)c1CNC1CCCCNC1=O (stereo not given) | 63.11
105 | O=C(c1ccncc1)N1CCCC(C2=Nc3ccccc3S(=O)(=O)N2)C1 (stereo not given) | 43.45
106 | CCN(CC)C(=O)Nc1ccc(N2CCSCC2)cc1C | 107.3
107 | CCc1ccc(S(=O)(=O)Nc2cc(C(=O)O)c(F)cc2F)s1 | 1.964
108 | COCc1nc(C(=O)N2CCCC2c2noc(C)n2)cs1 (stereo not given) | -28.82
109 | O=C(CC1COCCN1)N1CCC(N2CCc3ccccc3C2)CC1 (stereo not given) | -14.32
110 | COC(=O)CCc1c(C)nc2cc(O)nn2c1C | -35.79
111 | CCNC(=O)[C@@H]1CN(Cc2ccccc2)C[C@H]1C(=O)c1ccc(F)cc1 | 56.73
112 | COc1cccc(NC(=O)C2CC(=O)n3cnnc3S2)c1 (stereo not given) | 106.8
113 | Cc1cnn(CC2CCCN2Cc2nc3ccccc3n2C)c1 (stereo not given) | 81.85
114 | CCO[C@H]1CO[C@@]2(CCN(Cc3ccc4c(c3)OCO4)C2)C1.O=C(O)C(F)(F)F | 22.33
115 | COC1COC2(CCN(Cc3ccc4ccccc4n3)CC2)C1.O=C(O)C(F)(F)F.O=C(O)C(F)(F)F (stereo not given) | 14.78
